Eya2 inh: blocks the phosphatase activity of human Eya2. O00167. AID 488837. recombinant Eya2, OMFP fluorescence dephosphorylation (OMFP is methylfluorescein phosphate). Potency, µM (titrated, usually from 76.9 µM), for the others: at the top dose activity, negative = inhibition, most hits filed as inhibitors. 330,000 tested, 0.006% active; note: % is set by controls: 0 for no effect and ±100 for the full control effect
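Eya2 protein (added as 0.2 uM solution) was preincubated with compound for 10 min at ambient temperature in 50 mM HEPES pH 7.5, 50 mM NaCl, 5 uM MgCl2, 0.05% BSA, 1 mM DTT. OMFP (added at 50 uM) then reacted 10 min; fluorescence read at 485/525 nm.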
USP2a block: blocks human ubiquitin-specific protease USP2a; O75604; USP2 core, Ub-CHOP2 coupled fluorogenic reporter, 485/531; Potency, µM (top dose mostly 38.3 µM), for inactives: top-dose activity change, negative = inhibition, actives largely listed as inhibitors; 330,000 tested, 0.01% active; AID 463254;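 note: plate controls were DMSO wells for no effect and full inhibition by NEM control for full effect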
Target sequence (O75604 whole entry, looked up): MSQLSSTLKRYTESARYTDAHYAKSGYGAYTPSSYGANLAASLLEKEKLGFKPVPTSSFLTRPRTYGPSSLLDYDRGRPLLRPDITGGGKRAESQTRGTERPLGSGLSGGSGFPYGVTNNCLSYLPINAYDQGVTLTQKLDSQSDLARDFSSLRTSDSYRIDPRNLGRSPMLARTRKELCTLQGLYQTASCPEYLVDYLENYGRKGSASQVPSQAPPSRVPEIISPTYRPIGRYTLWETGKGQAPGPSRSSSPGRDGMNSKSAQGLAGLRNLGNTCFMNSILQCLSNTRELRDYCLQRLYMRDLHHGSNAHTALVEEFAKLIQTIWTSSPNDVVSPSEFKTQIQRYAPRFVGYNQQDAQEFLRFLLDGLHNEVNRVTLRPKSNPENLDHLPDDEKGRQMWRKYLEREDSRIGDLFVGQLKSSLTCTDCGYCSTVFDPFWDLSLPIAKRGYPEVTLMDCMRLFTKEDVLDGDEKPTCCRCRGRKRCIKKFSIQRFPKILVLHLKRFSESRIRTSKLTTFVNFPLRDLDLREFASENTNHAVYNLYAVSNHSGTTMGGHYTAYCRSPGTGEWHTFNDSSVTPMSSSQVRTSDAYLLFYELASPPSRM
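Cell-free coupled assay: 10nM USP2 core preincubated 30min RT with compound in Tris-HCl pH 8.0/CaCl2/CHAPS buffer, then 25nM Ub-CHOP2 and 25nM reporter substrate; fluorescence (Ex 485/Em 531) read after 60min RT, normalized to NEM inhibition, concentration-response curves fitted.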
B2AR arrestin: beta2AR (human) beta-arrestin recruitment activity; Potency, µM (series often up to 46.1 µM), without a hit: top-dose activation, hits mostly activators; beta-arrestin recruitment to beta2AR, cell-based reporter; P07550; 330,000 tested, 0.02% active;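 note: 0% = DMSO controls and full agonism = EC100 isoproterenol or metaproterenol; nearly all actives have a fitted effect of over 65% in size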
BCR signal inh: inhibitors of chronic active B-cell receptor signaling. ABC-DLBCL IkBa-CBG/CBR reporter, luminescence ratio, 4 h. Potency, µM (titrated, usually from 46.1 µM), for inactives: at the top dose activity change, negative = inhibition, actives largely listed as inhibitors. 340,000 tested, 0.05% active; active = well fitted inhibition curve with a large enough effect in the signal ratio, with a control signal flat, not every such curve was filed as active; inconclusive = small, poorly fitted or top-dose-only effect, or effect the other way, or a change in a side signal; the % refers to the signal ratio;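 note: plate controls were basal doxycycline-induced cells for no effect and cells given 10 µM MG132 for full effect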
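Compounds up to 46 uM were incubated four hours with TMD8 cells whose green CBG68 luciferase is fused to IkappaBalpha; red CBR luminescence normalised the signal, and concentration-effect curves were fitted to fusion, red and ratio data.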
p53 reactivation: restores transcriptional activity of mutant p53. AID 504706. H1299 p53-A138V BP100-luciferase reporter, luminescence, 24 h. Potency, µM (titrated, usually from 92.2 µM), inactives show at the highest dose activity change, positive = activation, hits mostly activators. 320,000 tested, 0.063% active; note: % of control where 0% means no effect; nearly all actives have a fitted effect of over 45% in size
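p53-null H1299 cells stably carrying temperature-sensitive p53-A138V and a BP100-luciferase reporter were pinned with compounds (4-point, 1:5 series) and held 24 hrs at 37 deg C. Luminescence was read 10 min after detection reagent.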
* marks the source's active call; other numbers are inactive results. Hits are enriched below; roughly 0.15% of the tested compounds scored in any of these assays. Unless noted, calls come from the whole dose curve; as a rule, active = well fitted curve in the direction sought with a large enough effect; inconclusive = small, poorly fitted or top-dose-only effect, or another doubt; inactive = no such curve, though single readings can be large; an effect the other way counts as inactive or inconclusive. Potency is the fitted concentration of half-maximal effect.

What do the screens show for `Cc1cc(C(c2nnnn2Cc2ccccc2)N2CCOCC2)c(C)n1-c1ccc2c(c1)OCO2` (centres undefined)?
Eya2 inh: -6.3%; USP2a block: -10.0%; B2AR arrestin: -0.3%; BCR signal inh: inconclusive; p53 reactivation: 31.6µM*

How did N#Cc1ccc(C(=O)NC2CCCCCCC2)cc1 do in these assays?
Eya2 inh: -12.8%; USP2a block: 2.4%; B2AR arrestin: 0.2%; BCR signal inh: inconclusive; p53 reactivation: 35.5µM*

What do the screens show for `Oc1c(Cl)cc(Cl)cc1C1=NNC(c2ccc(Cl)cc2)C1` (centres undefined)?
Eya2 inh: 8.0%; USP2a block: -5.2%; B2AR arrestin: 0.0%; BCR signal inh: -15.1%; p53 reactivation: -6.3%

Results for COC(=O)C1CCN(C(=O)c2oc3c(Cl)cc(C)cc3c2C)CC1 ?
Eya2 inh: -0.5%; USP2a block: -0.1%; B2AR arrestin: 0.1%; BCR signal inh: inconclusive; p53 reactivation: 15.8µM*

What do the screens show for `COCCCn1c(SCC(=O)Nc2ccc(OC)cc2)nc2c(sc3ccccc32)c1=O`?
BCR signal inh: -6.9%

How did C/C(NC(=O)c1cccc(F)c1)=C1/C(=O)C[C@@H]2[C@H]1C2(C)C do in these assays?
Eya2 inh: -8.0%; USP2a block: 0.8%; B2AR arrestin: -0.8%; BCR signal inh: inconclusive; p53 reactivation: inconclusive

Results for COc1cc(NC(=O)N2CCNC2=O)cc(C(=O)Nc2cccc(C(F)(F)F)c2)c1 ?
Eya2 inh: 5.1%; USP2a block: 0.0%; B2AR arrestin: -0.5%; BCR signal inh: 17.8µM*; p53 reactivation: 6.8%

What do the screens show for `CC(=O)c1cccc(N/C=C\C(=O)c2ccc(C)cc2)c1`?
Eya2 inh: -2.6%; USP2a block: -0.4%; B2AR arrestin: -0.3%; BCR signal inh: inconclusive; p53 reactivation: 35.5µM*

How did CCOc1ccc(-c2cn(-c3ccc(C)cc3)c(SCC(=O)Nc3ccc(C)cc3)n2)cc1 do in these assays?
BCR signal inh: -3.7%

What do the screens show for `O=C(N/N=C/c1ccccc1O)C1CC(=O)N(c2ccc(Cl)cc2)C1` (centres undefined)?
Eya2 inh: -5.3%; USP2a block: -1.3%; B2AR arrestin: 0.1%; BCR signal inh: inconclusive; p53 reactivation: 31.6µM*

Results for CCN1CCCC(Sc2nc3c([nH]2)c(=S)n(C)c(=O)n3C)C1 (centres undefined) ?
Eya2 inh: 1.4%; USP2a block: 0.8%; B2AR arrestin: -0.3%; BCR signal inh: inconclusive; p53 reactivation: 2.9%

How did Nc1ncnc2c1nc(Br)n2C1OC2COP(=O)(O)O[C@@H]2C1O (some centres undefined) do in these assays?
Eya2 inh: 2.5%

How did Cc1cc(C)n(-c2nc(NC(C)(C)C)nc(NC(C)(C)C)n2)n1 do in these assays?
Eya2 inh: 0.3%; USP2a block: 0.3%; B2AR arrestin: inconclusive; BCR signal inh: -17.2%; p53 reactivation: 3.5%

What do the screens show for `Cc1ccc2nc(-c3ccc(NC(=O)COC(=O)c4ccc([N+](=O)[O-])o4)cc3)sc2c1`?
Eya2 inh: -0.2%; USP2a block: 2.6%; B2AR arrestin: -0.5%; BCR signal inh: 5.1%; p53 reactivation: 3.16µM*

Results for O=C(O)c1cc(N2N=C(C(F)(F)F)/C(=C/C=C/c3ccco3)C2=O)ccc1Cl ?
Eya2 inh: -24.4%; USP2a block: 10µM*; B2AR arrestin: -0.4%; BCR signal inh: inconclusive; p53 reactivation: 0.0%

Results for c1ccc(-c2nnc(-c3ccccn3)nc2NC2CCCCC2)cc1 ?
Eya2 inh: -6.6%; USP2a block: 2.0%; B2AR arrestin: 0.2%; BCR signal inh: inconclusive; p53 reactivation: 35.5µM*

How did O=C(Nc1ccc2c(c1)OCCO2)c1c(F)cccc1F do in these assays?
Eya2 inh: -33.8%; USP2a block: 4.3%; B2AR arrestin: -0.1%; BCR signal inh: -20.4%; p53 reactivation: 22.4µM*

What do the screens show for `CCOc1ccc(N(CC(=O)Nc2ccccc2OC)S(=O)(=O)c2ccccc2)cc1`?
Eya2 inh: -0.1%; USP2a block: 2.0%; B2AR arrestin: -0.8%; BCR signal inh: 15.8µM*; p53 reactivation: -6.9%

What do the screens show for `Cn1ccc2cc(-c3ccc4ncnc(NCc5ccc6c(c5)OCO6)c4c3)ccc21`?
Eya2 inh: -16.2%; USP2a block: -1.4%; B2AR arrestin: -0.7%; BCR signal inh: -8.0%

Compound activity: PubChem, National Center for Advancing Translational Sciences (NCATS)
